Most compounds without a hit are left out; they make up all but 5.3% or so of the library.
FMDV antiviral = blocks foot and mouth disease virus; FMDV antiviral cell-based qHTS; Potency, µM (doses to about 57.9 µM), inactives show at the highest dose activity change, negative = inhibition, usual class: inhibitors; 410,000 tested, 1.2% active; AID 1159524; calls by dose curve; tested in HEK293T cells; note: read-out not given here; nearly all actives have a fitted effect of over 45% in size
Marburg entry inh = blocks Marburg virus binding to or entry into cells | Marburg virus pseudotyped entry inhibition, cell reporter | Potency, µM (series often up to 37.8 µM), without a hit: at the highest dose activity change, negative = inhibition, usual class: inhibitors | 300,000 tested, 1.8% active; calls by dose curve; tested in HEK293 cells
Vaccinia Venus = inhibitors of vaccinia virus (Venus reporter). Vaccinia virus Venus reporter expression, fluorescence. Potency, µM (titrated, usually from 36.5 µM), without a hit: at the highest dose activity change, negative = inhibition, most hits filed as inhibitors. 330,000 tested, 0.46% active. AID 720580; calls by dose curve; tested in A549 cells; note: nearly all actives have a fitted effect of over 30% in size
VACV mCherry inh = vaccinia inhibition (mCherry reporter); 310,000 tested, 0.63% active; Potency, µM (top dose mostly 36.5 µM), for inactives: at the top dose activity change, negative = inhibition, hits mostly inhibitors; Vaccinia virus mCherry reporter infection, fluorescence; calls by dose curve; tested in A549 cells; note: nearly all actives have a fitted effect of over 35% in size
HCV inh = blocks hepatitis C virus. 340,000 tested, 3.4% active. Potency, µM (doses to about 41.8 µM), without a hit: top-dose activity change, negative = inhibition, most hits filed as inhibitors. Huh7.5.1 HCVcc-Cre infection, luciferase reporter, 44 h; active = well fitted inhibition curve with a large enough effect; inconclusive = small, poorly fitted or top-dose-only effect, or another doubt; inactive = no such curve, though single readings can be large or run the other way
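A cell-based infection assay in which seeded cells (1,000 per well) receive test compound after 4 h, are inoculated with HCVcc-Cre at approximately 0.5 moi, and are incubated 44 h before luminescence detection.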
LASV entry inh = inhibitors of Lassa virus binding or cell entry | Lassa virus pseudotype entry inhibition, cell reporter | Potency, µM (series often up to 37.9 µM), without a hit: at the top dose activity change, negative = inhibition, actives largely listed as inhibitors | 300,000 tested, 1.2% active | AID 540256; calls by dose curve; tested in HEK293 cells; note: nearly all actives have a fitted effect of over 50% in size
* marks the source's active call; other numbers are inactive results; i = inactive; ? = inconclusive; nt = not tested or not shown; [ ] = remark or other dose. % is set by controls: 0 for no effect and ±100 for the full control effect; potency is the fitted concentration of half-maximal effect.

SMILES | FMDV antiviral | Marburg entry inh | Vaccinia Venus | VACV mCherry inh | HCV inh | LASV entry inh
CN(C)S(=O)(=O)c1ccc(C(=O)Nc2cc(S(=O)(=O)Nc3ccccc3Cl)ccc2N2CCCCC2)cc1 | 5.7% | -10.9% | -6.4% | -15.9% | ? | 5.17µM*
NS(=O)(=O)c1ccc(CCNCc2cc(Cl)ccc2OCc2ccccc2)cc1 | ? | ? | -19.1% | -26.8% | 22.4µM* | -20.6%[46.1 µM]
O=C(CCCCCN1C(=O)[C@@H]2Cc3ccccc3CN2C1=O)Nc1ccccc1F | -22.5% | nt | nt | nt | ? | nt
CC1(C)Cc2c(c(N3CCOCC3)nc3sc4c(NCCN)ncnc4c23)CO1 | -11.8% | nt | nt | nt | 7.08µM* | nt
OC(CNc1ncnc2sccc12)c1ccccc1 (centres undefined) | 1.9% | ? | -27.6% | -6.1% | 3.16µM* | ?
Cc1ncoc1C(=O)N1CCOc2ccc(CN3CCN(c4ccccn4)CC3)cc2C1 | -17.1% | nt | -8.6% | -10.5% | nt | nt
CC[C@]12c3[nH]c4ccc(Cl)cc4c3CCN1C(=O)[C@@H](CC(=O)NCc1cccc(C(F)(F)F)c1)C[C@@H]2C(=O)N1CCN(C(=O)C2CC2)CC1 | ? | nt | ? | i | 35.5µM* | nt
O=S(=O)(c1ccc(Oc2ncnc3scc(-c4ccccc4)c23)cc1)N1CCOCC1 | -15.4% | ? | -7.7% | i | 10µM* | ?
CC1(C)C2CC=C(CN3CCC(O)CC3)C1C2 (centres undefined) | -7.8% | -3.2% | nt | nt | 9.1% | -14.7%
CCOC(=O)C1=C(c2ccccc2)NC(SCC(=O)Nc2ccccc2C)=C(C#N)C1c1ccco1 (centres undefined) | -27.5% | 23.1µM* | nt | nt | ? | ?
CC(CCN1CCCc2nc(C)c(C)cc21)=NO[C@@H](C)CN1CCCCc2nc(C)c(C)cc21 | nt | -28.4%[14.2 µM] | nt | nt | nt | nt
O=C(Cn1ncc(Cl)c(Cl)c1=O)c1ccc2c(c1)OCCO2 | ? | ? | -26.5% | ? | 2µM* | 12.6µM*
CC(=O)c1c(C)[nH]c(C(=O)CN2CCN(S(=O)(=O)c3ccccc3F)CC2)c1C | 17.8µM* | ? | -18.2% | -25.6% | 2.8% | ?
COc1cc(-c2noc(-c3ccc(NCC4CCCO4)c([N+](=O)[O-])c3)n2)cc(OC)c1OC (centres undefined) | 11.2µM* | -0.9%[46.1 µM] | -8.9% | -11.5% | nt | 3.8%[46.1 µM]
Cc1ccc(C)c(-c2[nH]ncc2CN2CCCC(CO)(Cc3ccccc3C)C2)c1 (centres undefined) | -24.6% | 25.1µM* | 1.0% | -17.5% | 12.6µM* | nt
CCCCC[C@@H](/C=C/C1C(=O)C=C[C@H]1C/C=C\CCCC(=O)O)OC(C)=O (some centres undefined) | 35.5µM* | nt | 13.7% | ? | -5.9%[8.37 µM] | nt
Cc1ccc(Nc2nc3ccccc3s2)c(C)c1 | -36.7% | 8.2µM* | -16.5% | ? | -4.3% | 10µM*
COc1ccc(/C=N/Nc2cc(N(C)C)nc(N(C)C)n2)cc1 | ? | 4.47µM* | -28.6% | -23.4% | ? | ?
CCc1cccc2c(=O)c(C(=O)NCCN3CCOCC3)c[nH]c12 | 3.2% | 8.0% | nt | nt | 10µM* | -7.8%
CC(C)C1CCC(C(=O)N[C@H](Cc2ccccc2)C(=O)O)CC1 (some centres undefined) | -12.2% | nt | -12.5% | -9.1% | nt | nt
CC(C)(C)c1nc2ccccc2c2nnc(SCC(=O)Nc3nc4ccccc4s3)n12 | ? | ? | -22.8% | -21.2% | 12.6µM* | ?
O=C(CSC1=NCCN1)Nc1cccc([N+](=O)[O-])c1 | 17.8µM* | ? | -16.6% | -21.0% | -10.4% | -9.5%
N#Cc1c(NC(=O)c2ccc([N+](=O)[O-])o2)sc2c1CCC2 | -62.5% | ? | ? | ? | -2.4% | ?
CCOC(=O)N/N=C1/C[C@@H](O)[C@@H](O)[C@@H]2[C@@H]3C(=O)N(Cc4ccccc4)C(=O)[C@H]3CC[C@H]12 | nt | 24.9%[14.2 µM] | nt | nt | nt | nt
COc1ccc(C(CNC(=O)c2oc3ccc(OC)cc3c2C)N2CCCC2)cc1 (centres undefined) | -12.3% | ? | -20.6% | -26.4% | ? | ?
SMILES | FMDV antiviral | Marburg entry inh | Vaccinia Venus | VACV mCherry inh | HCV inh | LASV entry inh
O=c1oc2cc(Oc3c([N+](=O)[O-])cc(C(F)(F)F)cc3[N+](=O)[O-])ccc2c2c1CCCC2 | ? | ? | nt | nt | 3.16µM* | -0.2%
O=C(NCC1(N2CCCCC2)CCCC1)c1cnn(-c2nccc(-c3cccs3)n2)c1C1CC1 | -7.9% | nt | 10.4% | -1.2% | nt | nt
COc1cc(OC)c(OC)cc1/C=C/c1nc2ccccc2o1 | nt | nt | 4.9% | -14.7% | nt | nt
N#Cc1ccc(S(=O)(=O)N2CCN(c3nc(-c4ccccc4)nc4ccccc34)CC2)cc1 | nt | nt | -14.2% | i | nt | nt
O=C(/C=C/c1ccc(OC(F)F)cc1)Nc1cccc(S(=O)(=O)N2CCOCC2)c1 | ? | ? | ? | -17.8% | 5.62µM* | ?
COc1ccc(C(=O)N/N=C/c2ccc(OC)c(CN3CCCc4ccccc43)c2)cc1 | -10.9% | ? | -4.9% | -10.5% | 6.31µM* | ?
CNc1c(NC(=O)c2ccc(OC)c(OC)c2)c(=O)oc2ccccc12 | -11.6% | -0.5%[46.1 µM] | 4.9% | 2.6% | nt | 21.5%[46.1 µM]
CCOC(=O)C1=C(C)N(c2ccc(OC)cc2)C(=O)/C1=C\c1cccs1 | ? | -1.5% | nt | nt | 12.6µM* | -4.9%
C=CCn1cc(C(=O)NCCOC)c(=O)c2cc(S(=O)(=O)N(CC)CC)ccc21 | 52.0% | 2.1% | nt | nt | 18.4% | 11.6µM*
N#C/C(=C\C=C\c1ccccc1[N+](=O)[O-])C(=O)NC1CCCCC1 | 25.1µM* | ? | ? | ? | ? | ?
N#Cc1nc(Nc2cc(F)cc(F)c2)c2ncn(CC(F)F)c2n1 | -18.4% | nt | nt | nt | nt | nt
COc1ccccc1NC(=O)CSc1nnc(-c2ccccc2C)o1 | -0.6% | ? | -2.5% | -5.6% | nt | ?
CC(=O)c1ccc(OCc2cn(CC(=O)c3ccc(O)cc3)nn2)cc1C | nt | nt | nt | nt | nt | -2.4%[46.1 µM]
COc1cc(OC)cc(C(=O)NC(=S)Nc2nc(-c3cc4ccccc4o3)cs2)c1 | -7.9% | nt | 15.1%[7.34 µM] | 0.5%[7.34 µM] | 12.1% | nt
CCOc1ccccc1N(CC)C(=O)c1ccc2c(=O)n3c(nc2c1)CCCCC3 | -21.1% | 8.91µM* | -8.0% | -14.4% | -26.5% | -8.1%[46.1 µM]
O=c1oc(C2(O)CCCCC2)cc2ccccc12 | -12.9% | nt | -13.3% | 4.5% | -84.6% | nt
C[C@@H]1COc2cc(Br)ccc2S(=O)(=O)N1 | nt | nt | nt | nt | nt | 0.6%[46.1 µM]
O=C(Nc1ccc2oc(-c3cccnc3)nc2c1)c1ccc(-c2ccccc2OC(F)(F)F)o1 | ? | nt | -6.8% | -16.0% | nt | ?
CC(=O)Nc1ccc(Oc2cc(C#N)c(C#N)cc2N2CCCCCC2)cc1 | 17.8µM* | ? | ? | ? | ? | ?
COc1cc(=O)n2c(c1C(=O)N(C)Cc1nonc1C)CCN(Cc1ccccc1Cl)CC2 | -13.5% | nt | 3.8% | -7.3% | nt | nt
O=C(CSc1ccc(S(=O)(=O)N2CCCC2)cn1)Nc1ccc([N+](=O)[O-])cc1C(F)(F)F | ? | ? | -16.8% | -6.5% | 12.6µM* | -24.7%

Compound activity deposited in PubChem BioAssay by National Center for Advancing Translational Sciences (NCATS).
